The results in this text go back to PubChem BioAssay AID463188 (University of Pittsburgh Molecular Library Screening Center, 2010).

The structures appear in SMILES notation. Screen size: about 1,300 compounds; about 360 (28%) were called active.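 Rule for the calls: active = average inhibition of at least 50%, with Z-scores no higher than 3 in both the phospho-tyrosine peptide and fluorescence counterscreens; inactive = the rest.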 Only a sample is shown.

Test [1] is described as follows: Nef-activated Hck kinase blockers, duplicate retest – biochemical, Z-Lyte FRET, 384-well, p-Tyr peptide counterscreen, confirmation (AID 463188). The following applies: Recombinant Hck-YEEI:Nef, Z-Lyte FRET kinase assay; measured here: p-Tyr peptide counterscreen; at 10 µM.
The target of test [2] is Tyrosine-protein kinase HCK (Homo sapiens) (UniProt P08631). The test is described as above. The following applies: Recombinant Hck-YEEI:Nef, Z-Lyte FRET kinase assay; at 10 µM; stronger effect = higher value.
Sequence of Tyrosine-protein kinase HCK (Homo sapiens) (P08631 whole entry, looked up): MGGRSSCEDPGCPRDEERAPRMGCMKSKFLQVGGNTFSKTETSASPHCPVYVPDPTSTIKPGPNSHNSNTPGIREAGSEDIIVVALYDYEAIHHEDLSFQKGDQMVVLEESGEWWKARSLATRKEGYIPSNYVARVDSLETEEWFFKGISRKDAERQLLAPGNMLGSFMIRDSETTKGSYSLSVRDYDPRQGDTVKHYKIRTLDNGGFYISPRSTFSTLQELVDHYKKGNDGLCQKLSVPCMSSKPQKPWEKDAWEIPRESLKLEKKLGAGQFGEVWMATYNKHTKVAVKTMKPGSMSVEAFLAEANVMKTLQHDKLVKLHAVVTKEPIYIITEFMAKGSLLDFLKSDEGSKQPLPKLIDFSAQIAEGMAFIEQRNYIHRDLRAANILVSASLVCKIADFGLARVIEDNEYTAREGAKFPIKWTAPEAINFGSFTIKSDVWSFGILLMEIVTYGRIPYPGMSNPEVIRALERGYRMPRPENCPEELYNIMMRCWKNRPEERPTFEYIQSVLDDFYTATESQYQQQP

With `O=[N+]([O-])c1cc(Cl)cc(/C=N/NC(=S)Nc2cc(S(=O)(=O)N3CCOCC3)ccc2Cl)c1O`, the z-score in test [1] is -0.299. In addition, in test [2], the inhibition was 63.6% (active). For the molecule `CCCn1c(=NC(C)=O)c(C(=O)OCC)cc2c(=O)n3ccccc3nc21`, in test [1], the z-score turned out to be 85.9. Moreover, the inhibition in test [2] is 33.1% (inactive).

`Cc1ccc(-n2c(=O)c(C#N)cc3c(=O)n4ccccc4nc32)cc1C`: in test [1], the inhibition came to 15.8. Consider `Cc1ccc(/C=C/C(=O)Nc2ccc([N+](=O)[O-])c(NC(=O)/C=C/c3ccc(C)o3)c2)o1`, for which, in test [1], the z-score stood at -2.13. Moreover, in test [2], the inhibition was 51.4% (active). In the case of `CCN(CC)c1ccc2cc(C(=O)O)c(=O)oc2c1`, the inhibition in test [1] was 180. As to `Clc1ccc2c(c1)C1=C(C(c3ccncc3)O2)C(c2ccc(Br)cc2)n2ncnc2N1` (configuration not stated), the z-score in test [1] is 1.34. In addition, the inhibition in test [2] was 92.8% (active). For the molecule `COc1cccc(CNC(=O)CCC2CCCN(Cc3ccc(OC(F)F)cc3)C2)c1` (configuration not stated), the z-score in test [1] turned out to be 0.273. Also, the inhibition in test [2] was 13.3% (inactive). Take `CCn1c(=N)c(C(=O)NCCCOC)cc2c(=O)n3cccc(C)c3nc21`: the inhibition in test [1] came to 192. For the molecule `CC(=O)Oc1ccc2c(C)c(CC(C)O)c(=O)oc2c1` (configuration not stated), the inhibition in test [1] amounted to 122. Turning to `COC(=O)c1ccc(OCC(O)CN(CCO)CC(O)Cn2ccc3ccccc32)cc1` (configuration not stated), the z-score in test [1] is 3.64. In test [2], the inhibition is -1.67% (inactive). On to `COCCCn1c(-c2cccs2)nc2nc3ccccc3nc21`, for which, in test [1], the inhibition came to 61.4. Take `CN(CC(=O)Nc1cccc(F)c1)CC(=O)Nc1cccc([N+](=O)[O-])c1`: the z-score in test [1] was -0.0694. The inhibition in test [2] is 62.1% (active).

Regarding `O=C(NCc1ccccc1)C1CCCN(c2nc3ccsc3c(=O)s2)C1` (configuration not stated), the z-score in test [1] was 2.05. The inhibition in test [2] is 18.7% (inactive). Taken in the same sequence, the figures for `O=C(Nc1ccc(S(=O)(=O)Nc2nccs2)cc1)c1cc(-c2ccncc2)nc2ccccc12` were -0.658 and 65.3% (active). Turning to `CC(C)(C)OC(=O)NCCCCCC(=O)N/N=C/c1coc2ccccc2c1=O`, the z-score in test [1] is -0.798. In test [2], the inhibition was 80.9% (active). For `Cc1cc(OC(=O)c2ccccc2Cl)ccc1N1C(=O)CCC1=O` the same measures were 0.0636 and 11.5% (inactive). Taken in the same sequence, the figures for `O=C(O)CCn1cc(/C=C/C(=O)c2ccc(Cl)cc2)c(-c2cccc(Br)c2)n1` were -0.131 and 24.8% (inactive). For `CC(C)n1cnc2c(Nc3cccc(Cl)c3)nc(N(CCO)CCCO)nc21` the same measures were -1.42 and 92.6% (active). `COC/C=C/C1=CC2=CC(=O)C(C)(OC(=O)CCC(=O)OC)C(=O)C2=CO1` (configuration not stated): in test [1], the z-score is -0.884. Also, in test [2], the inhibition is 43.8% (inactive). For `c1ccc(CSc2nnc(-c3ccco3)c(-c3ccco3)n2)cc1` the same measures were 0.442 and 26.4% (inactive). Taken in the same sequence, the figures for `O=C1Oc2ccccc2C(=O)/C1=C/c1ccccc1O` were -0.0667 and 30.1% (inactive). On to `Cc1ccc(S(=O)(=O)c2c(N)n(C)c3nc4ccccc4nc23)cc1`, for which the z-score in test [1] is 15.1. Besides, in test [2], the inhibition was 51.3% (inactive). For `O=C(Nc1ccncc1)c1cc(-c2ccccn2)nc2ccc(Br)cc12` the same measures were 0.0526 and 76.4% (active). Turning to `O=C(NNC(=O)c1csc(-c2cccnc2)n1)Nc1ccc(Cl)cc1`, the z-score in test [1] is -0.478. Besides, the inhibition in test [2] is 11.4% (inactive). For `COc1ccc(N=Cc2c(O)[nH]c3ccccc23)cc1OC` the same measures were 2.53 and 67.3% (active).

For `N#Cc1c(-c2cccs2)nc(SCC(=O)c2ccc(Br)cc2)[nH]c1=O`, the z-score in test [1] is -2.14. Moreover, the inhibition in test [2] is 54.2% (active).

Consider `O=C(CSc1cccc2cccnc12)N/N=C/c1cccnc1`, for which the z-score in test [1] is -0.0644. Besides, the inhibition in test [2] was 36.9% (inactive). As for `CCCCN(CCCC)CC(O)Cn1c2ccccc2c(=O)c2ccccc21` (configuration not stated), in test [1], the inhibition was found to be 80.9. Take `CN(C)S(=O)(=O)c1cccc(-c2nn(-c3ccccc3)cc2/C=C2\SC(=S)N(CC(=O)O)C2=O)c1`: the z-score in test [1] is -1.38. Moreover, in test [2], the inhibition is 38.1% (inactive).

For `Cc1cc(C)c2nc(-c3cccnc3)cc(C(=O)Nc3ccc(S(=O)(=O)Nc4onc(C)c4C)cc3)c2c1`, in test [1], the z-score is -1.22. Moreover, the inhibition in test [2] is 40.5% (inactive).

Consider `CCOc1ccccc1C1C(C(=O)OC)=CN(C)C=C1C(=O)OC`, for which the inhibition in test [1] was found to be 41.6. The same measure, in the same setting: with `COC(=O)Cc1cc(=O)oc2c(C)c(O)ccc12` the figure was 94.6. Consider `Cc1cc(/C=N/Nc2ccc([N+](=O)[O-])cn2)c(C)n1-c1cccc(C(=O)O)c1`, for which the z-score in test [1] is 0.131. Further, the inhibition in test [2] was 38.5% (inactive). Consider `Cc1ncc(CC(=O)n2cc(C(=O)c3cc(Cl)ccc3O)cn2)s1`, for which the z-score in test [1] is -1.16. The inhibition in test [2] was 75% (active). On to `C=C(C)COc1ccc(-c2nc(N)ncc2-c2ccccc2OC)c(O)c1`, for which the z-score in test [1] was -0.555. The inhibition in test [2] was 55.8% (active).

`CN(C(=O)COC(=O)c1cc(-c2ccco2)nc2ccccc12)C1CCS(=O)(=O)C1` (configuration not stated): the z-score in test [1] came out at 0.38. Moreover, the inhibition in test [2] was 49.5% (inactive).

As for `Cc1cccc(-[n+]2c(-c3cccc(Br)c3)[nH]c3nc4ccccc4nc32)c1`, in test [1], the z-score stood at -0.694. The inhibition in test [2] is 13.5% (inactive). Taken in the same sequence, the figures for `Cc1ccc(SC(CC(=O)c2ccc(C(C)(C)C)cc2)C(=O)O)cc1` (configuration not stated) were -0.516 and 20.8% (inactive). For `O=[N+]([O-])c1cccc(Nc2c3ccccc3nc3ccccc23)c1` the same measures were 0.872 and 9.19% (inactive).

With `COc1cccc(C(=O)c2cc3ccc(O)cc3oc2=O)c1`, the inhibition in test [1] is 51.8. As to `Oc1c(Cl)cc(Cl)c(Cl)c1Cc1c(O)c(Cl)cc(Cl)c1Cl`, in test [1], the z-score turned out to be -1.64. Further, the inhibition in test [2] is 12.2% (inactive). For `CCOc1ccc(-c2nc(N)ncc2-c2ccccc2OC)c(O)c1` the same measures were -1.74 and 63.2% (active). Consider `COc1ccc(C(=O)n2nc(-c3ccc(Cl)cc3)nc2N)cc1OC`, for which the z-score in test [1] is 3.28. The inhibition in test [2] is 2.06% (inactive).

`OC(c1nnc(-c2ccccc2)o1)c1cccs1` (configuration not stated): the z-score in test [1] was -1.39. The inhibition in test [2] is 19.9% (inactive). For `CCn1c(=O)c2cc(C(=O)Nc3cccc(C(C)=O)c3)sc2c2ccccc21`, the z-score in test [1] was 0.522. The inhibition in test [2] is 30.2% (inactive).

With `Cc1ccc(-c2cc(C(=O)NCc3cn(C)nc3C)c3cc(Br)ccc3n2)cc1`, the z-score in test [1] was -0.98. Also, the inhibition in test [2] is 46.1% (inactive). For the molecule `O=C(Cc1ccccc1)Nc1cccc(C(=O)N/N=C/c2ccco2)c1`, in test [1], the z-score came out at -0.994. Besides, the inhibition in test [2] is 30% (inactive).

With `COC(=O)C1=CN(Cc2ccc(OC)c(OC)c2)C=C(C(=O)OC)C1c1cccs1`, the inhibition in test [1] turned out to be 22.9. In the case of `Cc1cccn2c(=O)c3cc(C#N)c(=O)n(CCCN4CCOCC4)c3nc12`, the inhibition in test [1] was 248.
